In PubChem BioAssay AID1159580 (chemical genetic matrix, 2015):
Where “and” joins values, the source holds several entries; their conditions need not be identical. Equal entries are not always repeated. The whole screen tested about 5,500 compounds, of which about 2,000 (36%) were called active. Inconclusive results (about 18%) are left out. The list shows a part of the results. Unmarked numbers belong to inactive results. Cut-off read from the data, not from the text of the source: active = normalized growth mostly below about 0.91 (no sharp cut-off); inconclusive = no clear call, values can overlap the other calls; inactive = mostly above about 0.92.

Assay: chemical genetic growth profiling, strain panel (AID 1159580);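 note: tested at 20 µM; growth read once vehicle control cultures reached saturation at 30 °C; 1 = growth at the plate median or of vehicle wells; lower values mean less growth of the strain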
Conditions: S. cerevisiae deletion strains, growth OD

CC1(C)C2CC[C@]3(C)C(C(=O)C=C4[C@H]5C[C@@](C)(C(=O)O)CC[C@]5(C)CC[C@]43C)[C@@]2(C)CC[C@@H]1O (stereo partly specified)
normalized growth (locus YAL013W, strain DEP1, hits give low values): 1.04 | normalized growth (locus YAL021C, strain ccr4, hits give low values): 1.02 | normalized growth (locus YAL026C, strain drs2, hits give low values): 0.881 (active) | normalized growth (locus YAL030W, strain snc1, hits give low values): 1 | normalized growth (locus YBL061C, strain skt5, hits give low values): 0.972 | normalized growth (locus YBR009C, strain hhf1, hits give low values): 0.861 (active) | normalized growth (locus YBR021W, strain FUR4, hits give low values): 1 | normalized growth (locus YBR023C, strain chs3, hits give low values): 0.941 | normalized growth (locus YBR171W, strain sec66, hits give low values): 1.02 | normalized growth (locus YBR229C, strain ROT2, hits give low values): 1.04 | normalized growth (locus YBR231C, strain swc5, hits give low values): 0.98 | normalized growth (locus YBR279W, strain paf1, hits give low values): 0.948 | normalized growth (locus YCL011C, strain gbp2, hits give low values): 0.923 | normalized growth (locus YCL016C, strain dcc1, hits give low values): 0.944 | normalized growth (locus YCL029C, strain bik1, hits give low values): 0.962 | normalized growth (locus YCL061C, strain MRC1, hits give low values): 0.96 | normalized growth (locus YCL069W, strain vba3, hits give low values): 0.955 | normalized growth (locus YCR088W, strain abp1, hits give low values): 1.01 | normalized growth (locus YDL005C, strain med2, hits give low values): 1 | normalized growth (locus YDL035C, strain GPR1, hits give low values): 0.969 | normalized growth (locus YDL040C, strain nat1, hits give low values): 0.995 | normalized growth (locus YDL074C, strain BRE1, hits give low values): 1.02 | normalized growth (locus YDL101C, strain DUN1, hits give low values): 1.02 | normalized growth (locus YDL134C, strain PPH21, hits give low values): 1.03 | normalized growth (locus YDL185W, strain tfp1, hits give low values): 1.01 | normalized growth (locus YDL192W, strain arf1, hits give low values): 1.01 | normalized growth (locus YDR001C, strain nth1, hits give low values): 1.02 | normalized growth (locus YDR069C, strain doa4, hits give low values): 0.985 | normalized growth (locus YDR101C, strain arx1, hits give low values): 0.988 | normalized growth (locus YDR137W, strain rgp1, hits give low values): 0.743 (active) | normalized growth (locus YDR150W, strain NUM1, hits give low values): 1.06 | normalized growth (locus YDR159W, strain sac3, hits give low values): 0.977 | normalized growth (locus YDR162C, strain NBP2, hits give low values): 1.02 | normalized growth (locus YDR195W, strain ref2): 1.1 | normalized growth (locus YDR297W, strain sur2, hits give low values): 0.963 | normalized growth (locus YDR318W, strain mcm21, hits give low values): 0.994 | normalized growth (locus YDR334W, strain swr1, hits give low values): 1.04 | normalized growth (locus YDR335W, strain msn5, hits give low values): 0.941 | normalized growth (locus YDR388W, hits give low values): 1.01 | normalized growth (locus YDR392W, strain spt3, hits give low values): 0.493 (active) | normalized growth (locus YDR502C, strain sam2, hits give low values): 1 | normalized growth (locus YEL003W, strain gim4, hits give low values): 0.97 | normalized growth (locus YEL037C, strain rad23, hits give low values): 1.01 | normalized growth (locus YEL061C, strain CIN8 (second series), hits give low values): 0.983 | normalized growth (locus YEL061C, strain CIN8, hits give low values): 1.04 | normalized growth (locus YER015W, strain faa2, hits give low values): 0.933 | normalized growth (locus YER016W, strain bim1, hits give low values): 1.02 | normalized growth (locus YER110C, hits give low values): 1.01 | normalized growth (locus YER111C, strain swi4, hits give low values): 1.01 | normalized growth (locus YER155C, strain BEM2 (second series), hits give low values): 0.874 | normalized growth (locus YER155C, strain BEM2, hits give low values): 1.05 | normalized growth (locus YER167W, strain BCK2, hits give low values): 1.04 | normalized growth (locus YFR010W, strain ubp6, hits give low values): 0.99 | normalized growth (locus YGL078C, strain dbp3, hits give low values): 0.94 | normalized growth (locus YGL086W, strain mad1, hits give low values): 1.01 | normalized growth (locus YGL167C, strain pmr1, hits give low values): 1.02 | normalized growth (locus YGL173C, strain kem1, hits give low values): 0.999 | normalized growth (locus YGL227W, strain vid30, hits give low values): 1.02 | normalized growth (locus YGL240W, strain doc1, hits give low values): 0.879 (active) | normalized growth (locus YGL248W, strain PDE1, hits give low values): 1.03 | normalized growth (locus YGL253W, strain hxk2, hits give low values): 0.754 (active) | normalized growth (locus YGR078C, strain PAC10, hits give low values): 1.01 | normalized growth (locus YGR135W, strain pre9, hits give low values): 0.985 | normalized growth (locus YGR229C, strain SMI1, hits give low values): 0.984 | normalized growth (locus YGR252W, strain gcn5, hits give low values): 0.935 | normalized growth (locus YHR013C, strain ard1, hits give low values): 0.965 | normalized growth (locus YHR027C, strain rpn1, hits give low values): 0.997 | normalized growth (locus YHR030C, strain SLT2, hits give low values): 1.05 and 1.01 | normalized growth (locus YHR079C, strain IRE1 (second series), hits give low values): 1 | normalized growth (locus YHR079C, strain IRE1, hits give low values): 1.02 | normalized growth (locus YHR094C, strain hxt1, hits give low values): 1.02 | normalized growth (locus YHR129C, strain ARP1, hits give low values): 1.06 | normalized growth (locus YHR142W, strain chs7, hits give low values): 0.78 (active) | normalized growth (locus YHR200W, strain rpn10, hits give low values): 0.999 | normalized growth (locus YIL066C, strain RNR3, hits give low values): 1.03 | normalized growth (locus YIL073C, strain SPO22, hits give low values): 0.994 | normalized growth (locus YIL125W, strain kgd1, hits give low values): 1.03 | normalized growth (locus YIR030C, strain dcg1, hits give low values): 1.01 | normalized growth (locus YJL092W, strain hpr5, hits give low values): 1.01 | normalized growth (locus YJL095W, strain BCK1 (second series), hits give low values): 0.83 (active) | normalized growth (locus YJL095W, strain BCK1, hits give low values): 1.04 and 1.01 | normalized growth (locus YJL115W, strain asf1, hits give low values): 1.04 | normalized growth (locus YJL129C, strain trk1, hits give low values): 0.921 | normalized growth (locus YJL134W, strain LCB3, hits give low values): 1.03 | normalized growth (locus YJL154C, strain vps35, hits give low values): 1.02 | normalized growth (locus YJL164C, strain tpk1, hits give low values): 0.865 (active) | normalized growth (locus YJL166W, strain qcr8, hits give low values): 0.845 (active) | normalized growth (locus YJL168C, strain set2, hits give low values): 1.02 | normalized growth (locus YJL187C, strain SWE1 (second series), hits give low values): 1 | normalized growth (locus YJR043C, strain POL32, hits give low values): 0.969 | normalized growth (locus YJR066W, strain TOR1, hits give low values): 0.96
